Assay results taken from PubChem BioAssay (EPA / NIEHS).
Results filed as inconclusive are left out. The source made the active and inactive calls. How the source made its calls: active means hit-call score of the fitted dose curve at least 0.9, where 1 is the maximum; inconclusive means response in the unintended direction; inactive means score below 0.9.

Assays:
[1] = ATG_XTT_Cytotoxicity: Cytotoxicity Assessment in the Attagene TRANS-FACTORIAL HepG2 Assay (AID 2283584)
Summary of the method: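 Transfect HepG2 with GAL4-UAS reporter units, dose compound, incubate 24 h, then measure viable cell number by XTT. Fit concentration response against DMSO baseline.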

[2] = TOX21_p53_BLA_p2_viability: Viability Assessment in the Tox21 HCT-116 p53 Agonism Beta-lactamase Assay, Phase 2 (AID 2283591);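 further: actives lower the ATP signal meaning cytotoxicity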
Summary of the method: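 HCT-116 p53-bla cells (4000/well) rested 5 h at 37C, then received compounds in DMSO (217-fold dilution) for 16 h at 37C, 5% CO2. After the CCF4 read, CellTiter-Glo was added; ATP luminescence was read after 30 min at room temperature.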

[3] = biological target: Cellular tumor antigen p53 (Homo sapiens) (UniProt P04637); assay: TOX21_p53_BLA_p2_ratio: Tox21 HCT-116 p53 Agonism Beta-lactamase Assay, Ratio, Phase 2 (AID 2283592)
Summary of the method: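 An inducible beta-lactamase reporter in HCT116 cells signals p53 pathway activation. After 16 h chemical exposure at 37C, cells load CCF4-AM substrate for 2 h at room temperature; activity is the cleaved/uncleaved emission ratio relative to DMSO.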

[4] = TOX21_p53_BLA_p3_viability: Viability Assessment in the Tox21 HCT-116 p53 Agonism Beta-lactamase Assay, Phase 3 (AID 2283593);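 further: cells exposed to compound for 16 h before reading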
Summary of the method: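 HCT-116 cells (4000/well) rested 5 h at 37C, then got DMSO compounds by pin tool (217-fold dilution) for 16 h at 37C, 5% CO2. After the bla read, CellTiter-Glo was added and luminescence read at 30 min, room temperature.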

[5] = TOX21_p53_BLA_p5_viability: Viability Assessment in the Tox21 HCT-116 p53 Agonism Beta-lactamase Assay, Phase 5 (AID 2283600)
Summary of the method: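 Counter-readout for cytotoxicity: ATP-dependent luminescence from CellTiter-Glo, read in the beta-lactamase wells after 30 min at RT, following a 16 h compound exposure at 37C.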

[6] = biological target: Cellular tumor antigen p53 (Homo sapiens) (UniProt P04637); assay: TOX21_p53_BLA_p3_ratio: Tox21 HCT-116 p53 Agonism Beta-lactamase Assay, Ratio, Phase 3 (AID 2283596)
Summary of the method: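 HCT116 p53-bla cells (4000/well) given compound in DMSO (217-fold dilution) after 5 h, incubated 16 h at 37C. CCF4-AM substrate 2 h at room temperature; 460/530 nm emission ratio, gain fitted against DMSO.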

[7] = TOX21_p53_BLA_p4_viability: Viability Assessment in the Tox21 HCT-116 p53 Agonism Beta-lactamase Assay, Phase 4 (AID 2283597);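 further: hits lower the luminescence signal meaning cytotoxicity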
Summary of the method: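 Compound exposure of HCT116 cells lasts 16 h at 37C, 5% CO2, with DMSO stocks diluted 217-fold. Cellular ATP is then quantified by CellTiter-Glo luminescence after 30 min at room temperature.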

[8] = biological target: Cellular tumor antigen p53 (Homo sapiens) (UniProt P04637); assay: TOX21_p53_BLA_p5_ratio: Tox21 HCT-116 p53 Agonism Beta-lactamase Assay, Ratio, Phase 5 (AID 2283599)
Summary of the method: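 HCT-116 cells carrying a p53-inducible beta-lactamase reporter were seeded at 4000 cells/well and dosed after 5 h with compound in DMSO (217-fold dilution). After 16 h at 37C, CCF4-AM substrate was added for 2 h, and the 460/530 nm emission ratio was scored as gain-of-signal versus DMSO.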

Measured: AC50

Chain of Cellular tumor antigen p53 (Homo sapiens) (P04637 whole entry, looked up): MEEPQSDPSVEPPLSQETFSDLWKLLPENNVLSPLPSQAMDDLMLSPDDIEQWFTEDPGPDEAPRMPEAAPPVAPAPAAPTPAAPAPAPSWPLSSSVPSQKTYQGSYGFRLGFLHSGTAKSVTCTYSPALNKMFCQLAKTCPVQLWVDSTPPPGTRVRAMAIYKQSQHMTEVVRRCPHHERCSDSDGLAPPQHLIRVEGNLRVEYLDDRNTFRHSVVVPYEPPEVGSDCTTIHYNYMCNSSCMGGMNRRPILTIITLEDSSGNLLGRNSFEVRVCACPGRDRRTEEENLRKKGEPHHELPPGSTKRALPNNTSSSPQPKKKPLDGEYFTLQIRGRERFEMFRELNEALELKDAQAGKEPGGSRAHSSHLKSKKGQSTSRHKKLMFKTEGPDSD

CC(Oc1cc(Cl)ccc1Cl)C(=O)O (stereo unspecified)
inactive: [1] | [2] | [3] | [4] | [5]

Cc1occc(=O)c1OC(=O)C(C)C
inactive: [1] | [3] | [4] | [6]

C=COCCOCCOC=C
inactive: [1] | [2] | [6] | [7]

CCCC(C)C(O)CC (stereo unspecified)
inactive: [1] | [3] | [4] | [6] | [7]

O=C(CS)OCCOC(=O)CS
inactive: [1] | [2] | [7]
active: [3] 42.9 µM | [6] 39.3 µM | [8] 58.3 µM

Nc1c(Cl)cc(Cl)cc1[N+](=O)[O-]
inactive: [1] | [2] | [3] | [5]

CCCCC(CC)C(=O)OC(C)C (stereo unspecified)
inactive: [1] | [2] | [3] | [6] | [8] | [5]

CCCCCCCCSCCO
inactive: [1] | [2] | [8]

Cc1cccc(Nc2ccccc2)c1
inactive: [1] | [2] | [3] | [6] | [8]

CC(C)C(OC(=O)c1ccccc1)C(C)(C)COC(=O)c1ccccc1 (stereo unspecified)
inactive: [1] | [2] | [3] | [4] | [8] | [5]

CC=CC=CCOC(=O)C(C)C
inactive: [1] | [2] | [4] | [6] | [7]

CC(=O)c1ccccn1
inactive: [1] | [2] | [3] | [7] | [8] | [5]

C=CCCC(=O)/C=C/C1C(C)=CCCC1(C)C (stereo unspecified)
inactive: [1] | [2] | [3] | [8] | [5]

CCCCCCCCCCCCCC(=O)OCC(O)CO (stereo unspecified)
inactive: [1] | [2] | [3] | [8] | [5]

O=C(Nc1ccc2c(O)c(N=Nc3ccc(N=Nc4ccc(S(=O)(=O)O)cc4)cc3)c(S(=O)(=O)O)cc2c1)c1ccccc1
inactive: [1] | [2] | [7]

Cc1ccc(C)o1
inactive: [1] | [2] | [4] | [8]

C[Si]1(C)O[Si](C)(C)O[Si](C)(C)O1
inactive: [1] | [2] | [6]

Cc1ccc(N)c(S(=O)(=O)O)c1
inactive: [1] | [2] | [4] | [6] | [8] | [5]

CCOC(=O)[C@@H](C)Oc1ccc(Oc2nc3ccc(Cl)cc3o2)cc1
inactive: [1] | [2] | [3] | [6] | [8]

O=CN1CCOCC1
inactive: [1] | [2] | [3] | [8]

Cc1c(C2(c3cc(Br)c(O)c(Br)c3C)OS(=O)(=O)c3ccccc32)cc(Br)c(O)c1Br
inactive: [1] | [2] | [6] | [5]
active: [4] 37.1 µM | [7] 28.4 µM

CC(C)NCC(O)COc1ccc(CC(N)=O)cc1 (stereo unspecified)
inactive: [1] | [2] | [3] | [8] | [5]

CC(C)CC(C)CC(O)CC(C)C (stereo unspecified)
inactive: [1] | [3] | [4] | [6] | [7] | [8] | [5]

C=C(C)CNCC
inactive: [1] | [2] | [3] | [7] | [8]

C#CC(C)N(C)C(=O)Nc1ccc(Cl)cc1 (stereo unspecified)
inactive: [1] | [2] | [3] | [6] | [7] | [8] | [5]

CC(C)CCOC(=O)c1ccccc1
inactive: [1] | [2] | [3] | [4] | [8] | [5]

CC(C)(C)c1ccc(C(=O)O)cc1
inactive: [1] | [2] | [3] | [6] | [8] | [5]

C#CC(C)(O)CC(C)C (stereo unspecified)
inactive: [1] | [2] | [3] | [4] | [8] | [5]

COc1ccc(N=Nc2cc(C)c(N=Nc3ccc(S(=O)(=O)O)cc3)cc2OC)cc1
inactive: [1] | [2] | [4] | [6] | [7] | [8] | [5]

OC[C@H]1O[C@@H](Oc2ccc(O)cc2)[C@H](O)[C@@H](O)[C@@H]1O
inactive: [1] | [3] | [4] | [6] | [7] | [8] | [5]

C1CCOC1
inactive: [1] | [2] | [4]

O=c1c(O)c(-c2ccc(O)cc2)oc2cc(O)cc(O)c12
inactive: [1] | [2] | [3] | [8]

OCc1ccc(Cl)cc1Cl
inactive: [1] | [2] | [3] | [6] | [8] | [5]

COC(C)(C)CC(C)=O
inactive: [1] | [2] | [4] | [6] | [8]

CCCOCCO
inactive: [1] | [2] | [3] | [4] | [8] | [5]

C[C@H](CCC(=O)NCC(=O)O)[C@H]1CC[C@H]2[C@@H]3[C@H](O)C[C@@H]4C[C@H](O)CC[C@]4(C)[C@H]3C[C@H](O)[C@]12C
inactive: [1] | [2] | [6] | [7] | [8] | [5]
